Consider seven compounds from PubChem BioAssay.

Active and inactive are the calls of the source.

For experiment [1], the system named is Human papillomavirus type 1a protein E7 (residues 44-93). The experiment can be described thus: small molecules binding HPV E7 44-93 – biochemical, small-molecule microarray, residues 44-93, 635 nm fluorescence, primary screen (AID 1108).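 Note: E7 fragment applied at 1 µg/mL in TBST for 1 h at 4 C; score combines spot fluorescence with its signal to noise ratio.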 The conditions noted are these: fluorescence 635 nm, higher = more signal.
The nature of experiment [2]: hepatitis C replication reporter changes, two-sided – Huh7 cells, luciferase reporter, HCV replication inhibitor project, primary screen (AID 1109).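 Note: huh7 hepatoma cells harbouring a luciferase neomycin HCV replicon reporter; luciferase luminescence as measure of HCV replicon replication; test concentration not given here.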 The settings on record: Huh7 HCV replicon luciferase reporter, 48 h; higher = more signal. For orientation: A reporter such as luciferase makes a cellular process visible.
The target of experiment [3] is Left-right determination factor 2 (Homo sapiens) (UniProt O00292). The experiment is described as follows: small molecules binding LEFTY2 protein – biochemical, small-molecule microarray, 635 nm fluorescence scan, primary screen (AID 1110). The settings on record: higher = more signal.
Experiment [4] has as its target Calmodulin-1 (Homo sapiens) (UniProt P0DP23). The experiment can be described thus: small molecules binding calmodulin-1 with EGTA – biochemical, small-molecule microarray, Cy5-labelled CALM1, profiling panel (AID 1111).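 Note: labelled calmodulin applied in Tris saline Tween buffer holding calcium plus EGTA and DTT.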 The settings on record: Cy5-CALM1 binding fluorescence, higher = more signal.
Experiment [5] has the same target. The experiment can be described thus: small molecules binding Ca-loaded calmodulin-1 – biochemical, small-molecule microarray, Cy5-labelled CALM1, plus calcium, artefact control for SMM control-protein annotation, profiling panel (AID 1112).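 Note: score merges spot fluorescence with signal to noise from triplicate slides.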 The conditions noted are these: Cy5-CALM1 binding fluorescence, higher = more signal.
A short description of experiment [6]: probe aWnt5a binding to arrayed compounds – biochemical, biotinylated probe, 635/667 nm fluorescence, primary screen (AID 1113).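 Note: score merges 667 nm fluorescence intensity with signal-to-noise per printed feature.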 The settings on record: small-molecule microarray, higher = more signal.
The nature of experiment [7]: probe aShh binding to arrayed compounds – biochemical, biotinylated probe, 635/667 nm fluorescence, primary screen (AID 1114).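 Note: probe is biotin-labelled aShh protein from a stem cell growth factor screen; measures binding of labelled protein to compounds printed on the slide; score merges feature fluorescence at 667 nm with signal-to-noise.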 The settings on record: small-molecule microarray, higher = more signal.
The nature of experiment [8]: probe aNog binding to arrayed compounds – biochemical, biotinylated probe, 635/667 nm fluorescence, primary screen (AID 1115).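 Note: probe is biotinylated aNog protein used at 0.15 µg/mL for 1 h at 4 C; z-score combines 667 nm fluorescence of each spot with its signal to noise.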 The settings on record: small-molecule microarray, higher = more signal.
Experiment [9] deals with Torsin-1A-interacting protein 1 (Homo sapiens) (UniProt Q5JTV8). The experiment is described as follows: compound microarray binding of lysate hLAP1 – cell lysate, small-molecule microarray, COS7 lysate, 635/667 nm fluorescence, primary screen (AID 1116). The settings on record: 635 nm fluorescence, higher = more signal.
Experiment [10] addresses Alpha-bungarotoxin (Bungarus multicinctus) (UniProt P60615). The experiment is described as follows: compounds binding labelled alpha-BTX control protein – biochemical, small-molecule microarray, Alexa647 label, 635/667 nm fluorescence, artefact control for SMM control protein annotation, profiling panel (AID 1117). The settings on record: alpha-BTX-A647 binding fluorescence, higher = more signal.

A further experiment deals with Albumin (Bos taurus) (UniProt P02769). The experiment is described as follows: compounds binding labelled BSA control protein – biochemical, small-molecule microarray, Alexa647 label, 635/667 nm fluorescence, artefact control for SMM control protein annotation, profiling panel (AID 1118).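 Note: score merges 667 nm emission intensity and signal-to-noise per printed compound spot.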 The settings on record: BSA-A647 binding, fluorescence 635 nm, higher = more signal.

Experiment [11] in a line: probe aXIP binding to arrayed compounds – biochemical, NeuroSMM set, 635/667 nm fluorescence, primary screen (AID 1119).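 Note: probe is the protein aXip251-270 applied at 1 µg/mL to compound-printed slides; binding of probe to printed compounds measured as 667 nm fluorescence plus signal to noise.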 The conditions noted are these: small-molecule microarray, higher = more signal, called active from +8 up or from −8 down.
Experiment [12] is described as follows: probe aNOTCH3 binding on compound microarray – biochemical, small-molecule microarray, 635/667 nm fluorescence, primary screen (AID 1120).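 Note: probe is a biotin-tagged antibody raised against NOTCH3 rather than NOTCH3 protein; score merges spot fluorescence near 667 nm with spot signal to noise.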 The conditions noted are these: higher = more signal.
A short description of experiment [13]: probe aNOTCH2 binding on compound microarray – biochemical, small-molecule microarray, 635/667 nm fluorescence, primary screen (AID 1121).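 Note: score merges feature fluorescence read at 667 nm with its signal to noise.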 The conditions noted are these: higher = more signal.
Experiment [14] addresses Carbonic anhydrase 2 (Homo sapiens) (UniProt P00918). The experiment is described as follows: compounds binding carbonic anhydrase 2 – biochemical, small-molecule microarray, Alexa647-labelled CAII, profiling panel (AID 1122). The conditions noted are these: CAII-A647 binding fluorescence, higher = more signal.
A short description of experiment [15]: COS7 lysate on small-molecule microarray, probe aHis, 635 nm (AID 1123).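 Note: z-score combines 667nm fluorescence intensity with signal-to-noise per printed compound spot.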 The conditions noted are these: COS7 cell lysate, fluorescence, higher = more signal.
A short description of experiment [16]: probe aLAP1 signal on lysate-treated microarray – cell lysate, small-molecule microarray, COS7 lysate, primary screen (AID 1124).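 Note: lysate comes from COS7 cells expressing LAP1 and is applied at 0.3 µg/mL; score merges spot fluorescence near 667 nm with signal-to-noise over triplicate slides.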 The conditions noted are these: probe aLAP1, fluorescence, higher = more signal.
The subject of another experiment is Sam68 (KHDRBS1). The experiment is described as follows: compounds binding KHDRBS1 protein – biochemical, small-molecule microarray, 635 nm fluorescence, primary screen (AID 1125).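 Note: score merges 667 nm channel intensity with signal to noise over triplicate slides.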 The conditions noted are these: higher = more signal.
The subject of experiment [17] is Chordin-like protein 2 (CHRDL2). The experiment can be described thus: compounds binding chordin-like 2 – biochemical, small-molecule microarray, 635 nm fluorescence, primary screen (AID 1126).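 Note: printed compound slides probed with Chrdl2 protein at 4 µg/mL for 1 h at 4 C; score merges 667 nm emission intensity with signal to noise over three replicate slides.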 The conditions noted are these: fluorescence 635 nm, higher = more signal.
Experiment [18] deals with Concanavalin-A (Canavalia ensiformis) (UniProt P02866). The experiment is described as follows: compounds binding concanavalin A lectin – biochemical, small-molecule microarray, Alexa647 label, 635 nm, artefact control for SMM control protein annotation, primary screen (AID 1127).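 Note: z combines 667 nm emission intensity with signal-to-noise across three replicate slides.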 The settings on record: ConA-A647 binding fluorescence, higher = more signal.
Concanavalin-A (Canavalia ensiformis), sequence (P02866 whole entry, looked up): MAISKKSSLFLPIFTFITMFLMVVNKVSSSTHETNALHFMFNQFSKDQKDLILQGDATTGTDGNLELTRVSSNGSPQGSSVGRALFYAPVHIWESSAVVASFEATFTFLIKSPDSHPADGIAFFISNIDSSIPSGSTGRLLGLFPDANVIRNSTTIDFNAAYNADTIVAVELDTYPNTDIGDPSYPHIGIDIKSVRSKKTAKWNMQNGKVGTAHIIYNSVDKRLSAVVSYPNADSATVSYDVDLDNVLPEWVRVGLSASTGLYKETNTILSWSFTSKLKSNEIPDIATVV

Alpha-bungarotoxin (Bungarus multicinctus), sequence (P60615 whole entry, looked up): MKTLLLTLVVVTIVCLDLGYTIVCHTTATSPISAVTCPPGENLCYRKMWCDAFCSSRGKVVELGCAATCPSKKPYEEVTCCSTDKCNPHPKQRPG
Albumin (Bos taurus), sequence (P02769 whole entry, looked up): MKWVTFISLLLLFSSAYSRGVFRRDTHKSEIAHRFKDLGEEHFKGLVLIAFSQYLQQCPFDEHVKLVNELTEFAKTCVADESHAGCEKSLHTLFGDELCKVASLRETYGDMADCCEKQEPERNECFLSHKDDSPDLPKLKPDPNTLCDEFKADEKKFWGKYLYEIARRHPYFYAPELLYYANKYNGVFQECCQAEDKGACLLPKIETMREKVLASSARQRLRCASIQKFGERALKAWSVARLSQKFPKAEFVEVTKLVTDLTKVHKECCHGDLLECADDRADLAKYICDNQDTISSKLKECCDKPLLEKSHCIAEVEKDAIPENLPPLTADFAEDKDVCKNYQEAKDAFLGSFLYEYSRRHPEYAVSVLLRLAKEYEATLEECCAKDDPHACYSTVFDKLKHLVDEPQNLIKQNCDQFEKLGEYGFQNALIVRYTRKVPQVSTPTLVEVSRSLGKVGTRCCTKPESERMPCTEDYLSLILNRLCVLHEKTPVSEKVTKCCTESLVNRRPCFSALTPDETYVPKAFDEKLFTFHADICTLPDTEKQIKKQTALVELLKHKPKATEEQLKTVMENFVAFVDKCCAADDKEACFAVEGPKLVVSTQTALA
Torsin-1A-interacting protein 1 (Homo sapiens), sequence (Q5JTV8 whole entry, looked up): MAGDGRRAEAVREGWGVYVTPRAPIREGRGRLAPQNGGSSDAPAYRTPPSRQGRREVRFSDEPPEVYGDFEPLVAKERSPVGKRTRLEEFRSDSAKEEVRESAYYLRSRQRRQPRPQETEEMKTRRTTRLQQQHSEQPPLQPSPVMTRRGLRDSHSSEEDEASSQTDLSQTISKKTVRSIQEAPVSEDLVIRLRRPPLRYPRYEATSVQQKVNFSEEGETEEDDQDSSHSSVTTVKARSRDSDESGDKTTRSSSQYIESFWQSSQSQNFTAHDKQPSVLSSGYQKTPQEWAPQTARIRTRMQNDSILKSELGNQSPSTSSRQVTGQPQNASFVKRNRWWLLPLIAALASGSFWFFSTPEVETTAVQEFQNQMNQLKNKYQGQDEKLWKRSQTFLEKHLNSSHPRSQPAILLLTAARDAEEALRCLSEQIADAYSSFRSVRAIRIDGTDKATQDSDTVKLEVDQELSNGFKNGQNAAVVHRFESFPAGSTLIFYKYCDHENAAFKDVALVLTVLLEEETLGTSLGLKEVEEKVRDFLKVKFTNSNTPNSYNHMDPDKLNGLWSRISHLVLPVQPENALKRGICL
Left-right determination factor 2 (Homo sapiens), sequence (O00292 whole entry, looked up): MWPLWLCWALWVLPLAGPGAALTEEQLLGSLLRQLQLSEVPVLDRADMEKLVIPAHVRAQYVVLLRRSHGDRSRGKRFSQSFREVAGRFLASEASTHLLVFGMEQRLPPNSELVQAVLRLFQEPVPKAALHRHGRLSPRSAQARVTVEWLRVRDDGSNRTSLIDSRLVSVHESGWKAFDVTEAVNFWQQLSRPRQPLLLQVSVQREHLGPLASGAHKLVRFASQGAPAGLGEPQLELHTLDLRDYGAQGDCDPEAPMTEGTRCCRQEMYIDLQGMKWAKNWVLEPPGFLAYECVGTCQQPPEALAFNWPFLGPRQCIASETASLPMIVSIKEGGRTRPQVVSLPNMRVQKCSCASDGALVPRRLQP

In the case of `COCCOC(=O)N1C(=O)[C@@]2(c3cc(C#CCCO)ccc31)[C@H](C(=O)N1CCCCCCC1)[C@H]1C(=O)O[C@H](c3ccccc3)[C@H](c3ccccc3)N1[C@@H]2c1ccc(O)cc1`, the composite z-score in experiment [1] stood at 1.02; in experiment [3], 0.383; in [4], 2.14; in experiment [5], 0.719; in [6], 0.0775; in experiment [7] it was 0.814. In addition, the composite z-score stood at 0.916 in experiment [8]; 2.56 in experiment [9]; 1.45 in experiment [10]; 0.792 in the experiment with Albumin (Bos taurus); 0.715 in experiment [12]; 0.102 in [13]. Further, the composite z-score in experiment [14] is 0.731; in experiment [15], 2.81; in [16], 0.837; with Sam68 (KHDRBS1), 1.29; in experiment [17], 0.279; in experiment [18], 1.11. Moreover, the z-score in experiment [2] was -1.18. The composite Z-score in experiment [11] is 0.516 (inactive).
`NC(=O)NCC#Cc1ccc2c(c1)[C@]1(C(=O)N2)[C@H](c2ccccc2OCCO)N2[C@H](c3ccccc3)[C@H](c3ccccc3)OC(=O)[C@H]2[C@@H]1C(=O)N1CCN(c2ncccn2)CC1`: the composite z-score is 1.4 in [1]; 0.235 in experiment [3]; 0.427 in experiment [4]; 0.263 in experiment [5]; -0.124 in experiment [6]; 0.399 in [7]. The composite z-score is -0.582 in [8]; 1.04 in [9]; 0.959 in [10]; 0.0405 in the experiment with Albumin (Bos taurus); 0.0539 in [12]; -0.0907 in experiment [13]. For the same compound, the composite z-score in experiment [14] was 0.335; in [15], 1.82; in experiment [16] it was 0.614; in the experiment on Sam68 (KHDRBS1) it was 1.29; in [17] it was 0.326; in [18], 0.946. The same compound displayed a z-score in experiment [2] of -0.729. In addition, the composite Z-score in experiment [11] is 0.39 (inactive).
On to `Cc1ccc(S[C@]2(C(=O)NC(C)C)CC(=O)N(C3Cc4ccccc4C3)[C@@H]2c2ccc(CO)cc2)cc1`, for which the composite z-score was 0.951 in experiment [1]; -0.873 in experiment [3]; -0.329 in [4]; -0.603 in experiment [5]; -0.098 in experiment [6]; -0.421 in experiment [7]. Also, the composite z-score in experiment [8] is -0.315; in experiment [9] it was 1.52; in experiment [10] it was 1.12; with Albumin (Bos taurus) it was 0.451; in [12], -0.409; in [13], -0.205. Moreover, the composite z-score in experiment [14] is 0.81; in [15] it was 1.86; in [16], 0.123; in the experiment on Sam68 (KHDRBS1), -0.0334; in experiment [17] it was -1.2; in experiment [18], 1.16. In addition, the z-score in experiment [2] is -2.01. Moreover, the composite Z-score in [11] is 0.52 (inactive).
With `C/C(=N\O)C(=O)NCCCCCNC(=O)OCc1ccccc1`, the composite z-score was 0.63 in [1]; 0.516 in experiment [3]; 0.169 in experiment [4]; -0.269 in experiment [5]; 0.0115 in [6]; -0.262 in experiment [7]. Also, the composite z-score in [8] is 0.32; in experiment [9], 0.371; in [10] it was 1.06; with Albumin (Bos taurus) it was 0.487; in experiment [12] it was 0.0066; in experiment [13] it was -0.0942. In addition, the composite z-score turned out to be 0.355 in experiment [14]; 0.332 in experiment [15]; 0.199 in experiment [16]; 0.639 with Sam68 (KHDRBS1); 0.367 in [17]; 0.818 in [18]. The z-score in experiment [2] is -0.0365. Moreover, the composite Z-score in experiment [11] is 0.179 (inactive).
Take `COc1ccc([Si](C)(C)[C@H]2[C@H](CCO)O[C@@]3(C(=O)N(Cc4ccccc4)c4ccc(N5C(=O)c6cccc7cccc5c67)cc43)[C@@H]2C)cc1`: the composite z-score in experiment [1] is -0.137; in [3], -0.681; in experiment [4], 0.793; in experiment [5], 0.906; in [6], -0.124; in experiment [7], -0.0769. Further, the composite z-score is 0.0936 in [8]; 0.461 in experiment [9]; 0.524 in experiment [10]; 0.151 in the experiment with Albumin (Bos taurus); -0.18 in experiment [12]; -0.155 in experiment [13]. The composite z-score in experiment [14] was 0.286; in experiment [15], 0.0609; in experiment [16], 1.06; in the experiment with Sam68 (KHDRBS1) it was 0.143; in experiment [17], -0.966; in experiment [18], 0.386. Besides, in experiment [2], the z-score was -4.5. Also, the composite Z-score in experiment [11] was -0.229 (inactive).
Regarding `COc1cccc([C@@H]2[C@@H](C)CC[C@H]3C(=O)N(C)[C@@H](C(C)C)C(=O)N23)c1`, the composite z-score is 0.148 in experiment [1]; 0.375 in [3]; -0.169 in experiment [4]; -0.562 in experiment [5]; -0.204 in experiment [6]; -0.0011 in experiment [7]. Besides, the composite z-score in experiment [8] is -0.141; in experiment [9], 1.11; in experiment [10] it was 0.0641; with Albumin (Bos taurus) it was -0.199; in experiment [12], -0.0111; in experiment [13] it was -0.181. In addition, the composite z-score in [14] is -0.155; in [15], 0.0706; in [16], -0.343; in the experiment on Sam68 (KHDRBS1), 0.346; in experiment [17] it was 0.466; in experiment [18], 0.416. The z-score in [2] came out at 0.512. For the same compound, the composite Z-score in experiment [11] is 0.4 (inactive).
Consider `CCN1C(C)=C(C(=O)OC)[C@@H](c2ccccc2)N2C(=O)[C@](O)(C(=O)OC)[C@@H](c3ccccc3)C(C(C)=O)=C12`, for which the composite z-score was -0.0269 in [1]; 0.784 in experiment [3]; -0.693 in [4]; -0.0342 in experiment [5]; -0.0125 in experiment [6]; -0.262 in experiment [7]. In addition, the composite z-score was 0.19 in experiment [8]; 0.0025 in experiment [9]; -0.576 in [10]; -0.647 with Albumin (Bos taurus); 0.641 in experiment [12]; -0.0483 in experiment [13]. Besides, the composite z-score is 0.916 in [14]; -0.0995 in experiment [15]; -0.141 in [16]; -0.0684 in the experiment with Sam68 (KHDRBS1); 0.708 in experiment [17]; -1.15 in experiment [18]. Further, in experiment [2], the z-score is -0.279. Also, in experiment [11], the composite Z-score was 0.319 (inactive).
